# Laboratory results taken from PubChem BioAssay (Tox21).
# Active and inactive are the calls of the source. The call rests on the fitted dose curve.
# Test: qHTS assay to identify small molecule agonists of the estrogen related receptor (ERR) signaling pathway from Tox21 library (AID 1224849); further: nearly all actives have a fitted effect of over 15% in size
# Conditions: ERR reporter cell line, ONE-Glo luciferase, 18 h; at 42.5 µM (top of the series)
# Excerpt: National Center for Advancing Translational Sciences [NCATS]
# NIH Chemical Genomics Center [NCGC]
# U.S. Environmental Protection Agency [EPA]
# National Institutes of Environmental Health Sciences [NIEHS]
# National Toxicology Program [NTP]
# Estrogen related receptors (ERRs), the first orphan nuclear receptors discovered, play an important role in the control of cellular energy metabolism. ERRs are required for high-energy production in response to the environmental challenges. ERR-alpha was also identified as an adverse marker for breast cancer progression; ERR-alpha-positive tumors have a poor prognosis. To screen and to identify environmental compounds that perturb the ERR signaling pathways could provide valuable information for potential therapeutic or preventive measures in the treatment of metabolic disease. For identifying ERR agonists, ERR cell line (provided by NTP) has been used to screen Tox21 10K library.
# The ERR cells were dispensed at 2,000 cells/5 ul/well in 1536-well white plates using a Multidrop dispenser. After the assay plates were incubated at a 37 C/5% CO2 incubator for 6 hours, 23 nL of compounds dissolved in DMSO, positive and negative controls or DMSO only was transferred to the assay plate by a pin tool. The plates were incubated at 37 C for 18 hours. 4 ul/well of One-Glo reagent was added into the assay plates using a Flying Reagent Dispenser. After 30-minute incubation at room temperature, the luminescence intensity in the plates was measured using a ViewLux plate reader.
# On the % scale 0 is the no-effect control and ±100 the full control effect.
row,Compound,"activity change, positive = activation"
1,CN(C)CCCN1c2ccccc2CCc2ccc(Cl)cc21,-18.5% (inactive)

# Same assay, conditions: ERR reporter cell line, ONE-Glo luciferase, 18 h; at 92.4 µM (top of the series)
row,Compound,"activity change, positive = activation"
1,CN(C)CCCN1c2ccccc2CCc2ccc(Cl)cc21,-78.1% (inactive)

# Same assay, conditions: ERR reporter cell line, ONE-Glo luciferase, 18 h; at 92.4 µM (top of the series) unless noted
row,Compound,"activity change, positive = activation"
1,C=CCCCCCCCCC=O,-2.86% (inactive)
2,O=Cc1cccc([N+](=O)[O-])c1,-4.24% (inactive)
3,C=CCS(=O)(=O)O,4.55% (inactive)
4,CCSC(=O)N(CC(C)C)CC(C)C,3.6% (inactive)
5,O=c1cc(CO)occ1O,3.24% [at 42.5 µM] (inactive)
6,C=C[Si](OC(=C)C)(OC(=C)C)OC(=C)C,-0.275% (inactive)
7,NC(CSCC(=O)O)C(=O)O (stereo not given),5.41% [at 42.5 µM] (inactive)
8,CCO/C([O-])=N/c1c[n+](N2CCOCC2)no1,0.723% [at 42.5 µM] (inactive)
9,CCOC(=O)CCC(C)=O,4.77% (inactive)
10,CCS(=O)(=O)c1ccc(OC)c(C(=O)OC)c1,4.43% [at 42.5 µM] (inactive)
11,Nc1ccccc1S(=O)(=O)O,3.7% (inactive)
12,CCCCCCCCCCCCCC=O,-0.514% [at 8.39 µM] (inactive)
13,O=C(CCCN1CCN(c2ccccn2)CC1)c1ccc(F)cc1,-14.3% [at 42.5 µM] (inactive)
14,CC(=O)c1ccccc1O,0.43% (inactive)
15,C=C(C)C(=O)OCCCCCCCC(C)C,2.01% (inactive)
16,CCCCOCCOCCOCCCC,0.577% (inactive)
17,CC(C)(CC(=O)O)C(=O)O,3.63% (inactive)
18,COc1ccc2c(c1)c(CC(=O)OCC(=O)O)c(C)n2C(=O)c1ccc(Cl)cc1,3.06% [at 42.5 µM] (inactive)
19,C=CCOCC(CC)(CO)COCC=C,4.88% (inactive)

row,Compound,"activity change, positive = activation"
1,FC1(F)C(F)(F)C(F)(F)C2(F)C(F)(F)C(F)(F)C(F)(F)C(F)(F)C2(F)C1(F)F (stereo not given),2.28% [at 42.5 µM] (inactive)
2,CC1(C)CO[C@@H](CC(=O)O)CN1,0.501% [at 42.5 µM] (inactive)
3,CCOC(=O)c1cccc(N)c1,-2.77% [at 42.5 µM] (inactive)
4,CC(C)OC(=O)c1ccccc1,0.248% (inactive)
5,C[N+](C)(C)CC(O)CC(=O)[O-] (stereo not given),3.63% [at 42.5 µM] (inactive)
6,CC(=O)Nc1c(I)cc(I)c(C(=O)O)c1I,7.03% [at 42.5 µM] (inactive)
7,CCCCCOC(=O)CCCCC,0.374% (inactive)
8,Cn1c(N)c(N=O)c(=O)n(C)c1=O,-7.21% (inactive)
9,FC(F)OC(Cl)C(F)(F)F (stereo not given),8.92% (inactive)
10,CC(C[N+](C)(C)C)OC(N)=O (stereo not given),3.25% [at 42.5 µM] (inactive)
11,NC(=O)Nc1ccccc1,8.88% (inactive)
12,OCCCC1CCCCC1,-0.619% (inactive)
13,COc1nc(N)nc2c1ncn2[C@@H]1O[C@H](CO)[C@@H](O)[C@@H]1O,4.89% [at 42.5 µM] (inactive)
14,C[C@](N)(Cc1ccc(O)cc1)C(=O)O,2.18% [at 8.39 µM] (inactive)
15,O=C(O)CCCc1ccccc1,7.78% [at 42.5 µM] (inactive)
16,COc1ccc2c(c1)CCCC2=O,4.85% [at 42.5 µM] (inactive)
17,CC(C)(C)NCCNC(C)(C)C,3.81% (inactive)
18,ClC(Cl)(Br)Br,1.45% (inactive)
19,CN(C)CCCSc1ccccc1NC(=O)/C=C/c1ccccc1,9.36% [at 42.5 µM] (inactive)
